Results on 61 compounds are retold here after PMC4336329 (PLoS ONE, 2015).

Out of some 310,000 compounds screened, about 2,200 (0.71%) showed an effect of 50% or more. The effect is printed as a negative number. This excerpt belongs to a sample that is enriched for strong results.

The target in the assay is human ether-à-go-go-related gene (hERG) potassium channel (human, UniProt Q12809). Briefly: primary screen, population patch clamp on CHO cells stably expressing hERG; higher = less effect of the substance.
human ether-à-go-go-related gene (hERG) potassium channel, sequence (Q12809 whole entry, looked up): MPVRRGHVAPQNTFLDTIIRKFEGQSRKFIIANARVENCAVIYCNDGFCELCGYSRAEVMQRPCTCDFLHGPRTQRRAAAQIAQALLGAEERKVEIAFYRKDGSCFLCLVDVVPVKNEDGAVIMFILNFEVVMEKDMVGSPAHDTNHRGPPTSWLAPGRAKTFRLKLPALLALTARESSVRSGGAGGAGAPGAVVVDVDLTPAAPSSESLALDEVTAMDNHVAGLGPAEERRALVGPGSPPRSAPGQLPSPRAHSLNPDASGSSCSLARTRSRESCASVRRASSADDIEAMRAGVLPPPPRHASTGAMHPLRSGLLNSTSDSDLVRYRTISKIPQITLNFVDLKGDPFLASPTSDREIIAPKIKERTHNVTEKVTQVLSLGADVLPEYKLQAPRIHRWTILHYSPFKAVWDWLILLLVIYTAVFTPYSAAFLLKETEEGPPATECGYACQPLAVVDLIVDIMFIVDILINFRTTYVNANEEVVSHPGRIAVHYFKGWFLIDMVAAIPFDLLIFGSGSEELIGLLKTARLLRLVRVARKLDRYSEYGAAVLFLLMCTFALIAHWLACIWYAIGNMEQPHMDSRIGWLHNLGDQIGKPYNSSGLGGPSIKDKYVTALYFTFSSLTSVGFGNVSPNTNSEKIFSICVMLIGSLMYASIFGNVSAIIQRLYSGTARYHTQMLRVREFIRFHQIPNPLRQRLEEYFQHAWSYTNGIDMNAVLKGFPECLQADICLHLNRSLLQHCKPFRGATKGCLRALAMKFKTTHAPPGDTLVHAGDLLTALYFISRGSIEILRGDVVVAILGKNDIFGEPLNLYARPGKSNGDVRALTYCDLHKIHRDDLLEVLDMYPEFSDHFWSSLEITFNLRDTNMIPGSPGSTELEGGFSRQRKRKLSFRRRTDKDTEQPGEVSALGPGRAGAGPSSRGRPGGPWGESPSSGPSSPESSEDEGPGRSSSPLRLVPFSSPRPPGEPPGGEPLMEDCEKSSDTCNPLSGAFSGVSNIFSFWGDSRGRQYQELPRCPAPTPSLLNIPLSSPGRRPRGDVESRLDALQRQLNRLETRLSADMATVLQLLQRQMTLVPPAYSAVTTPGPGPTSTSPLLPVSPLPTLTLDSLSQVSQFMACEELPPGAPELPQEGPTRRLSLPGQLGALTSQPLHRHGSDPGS
On to `N=c1c(C(=O)NCC2CCCO2)cc2c(=O)n3ccccc3nc2n1Cc1cccnc1` (stereo not shown), for which the “hERG current change (%, negative = inhibition) at 1uM” value stood at -34.7%. For `COc1ccc(CNS(=O)(=O)c2ccc3c(c2)CCN3C(=O)C2CC2)cc1` the value was 5.86%; for `CCOC(=O)c1nn(-c2ccccc2C)c2nc(CC(C)C)c(C#N)c(=O)n12`, 15.8%; for `Cl.OC(COCc1ccccc1)CN1CCN(Cc2ccc3c(c2)OCO3)CC1` (stereo not shown), -0.707%. For `COc1ccccc1C(=O)Nc1ccnn1C1CCN(Cc2cnn(C)c2)CC1` the value was -27%; for `CC(C)C[C@@H](COc1ccccc1)N1CCN(Cc2ccccc2)CCC1=O`, -4.6%; for `COc1cc2[nH]c3ccccc3c2cc1C`, 10.5%.

For `CCOC(=O)c1c(CN2CCN(c3ccccc3)CC2)oc2ccc(O)cc12`, the “hERG current change (%, negative = inhibition) at 1uM” value worked out at 12.6%. In the case of `COc1ccc2nc(C)cc(NCCN3CCOCC3)c2c1`, the “hERG current change (%, negative = inhibition) at 1uM” value was 12.3%. As for `O=C(NCCCn1ccnc1)C(=O)c1c[nH]c2ccccc12`, the “hERG current change (%, negative = inhibition) at 1uM” value turned out to be 3.2%. Take `CCn1c(/C=C/N(C(C)=O)c2ccccc2)[n+](CC)c2ccc(Cl)cc21.[I-]`: the “hERG current change (%, negative = inhibition) at 1uM” value is 5.77%.

Consider `CCCN1C2CCCC1CC(NC(=O)c1ccc(F)cc1)C2` (stereo not shown), for which the “hERG current change (%, negative = inhibition) at 1uM” value was -29.7%. Turning to `CC(=O)c1ccc(N2CCN(C(=O)c3nn(Cc4ccccc4)c(=O)c4ccccc34)CC2)cc1`, the “hERG current change (%, negative = inhibition) at 1uM” value was -72.9%. Consider `COc1ccc(N2CCN(C(C)C(=O)N(C)Cc3ccccc3)CC2)cc1` (stereo not shown), for which the “hERG current change (%, negative = inhibition) at 1uM” value is listed as -10%.

For the compound `Br.CCCCCCCCCCn1c2c(c(=N)c3c1CCC3)CCC2`, the “hERG current change (%, negative = inhibition) at 1uM” value is -71.7%. For `Br.COC(=O)c1ccc(OCCN2C3=NCCN3c3ccccc32)cc1`, the “hERG current change (%, negative = inhibition) at 1uM” value is -56.5%. For `O=C(Cc1cccs1)Nc1nnc(SCc2cccc3ccccc23)s1` the value was -3.03%; for `CC1(C)CC(=O)CC2(C1)NCC(c1ccccc1)c1c2[nH]c2ccccc12.Cl` (stereo not shown), -83.4%. On to `O=C(NCCOc1ccccc1)C1CCC(=O)N(CCc2ccc(Cl)cc2)C1` (stereo not shown), for which the “hERG current change (%, negative = inhibition) at 1uM” value is -45%. For `COc1cc(C2NC(=O)C(C#N)=C(Nc3cccc(C)c3)S2)ccc1O` (stereo not shown) the value was 18.5%; for `Cc1oc(-c2cccc(Cl)c2)nc1CN1CCC(C(=O)NCc2ccco2)CC1`, -70.4%. `O=C(c1cccc(C(F)(F)F)c1)N1CCN(S(=O)(=O)c2ccc(Cl)s2)CC1`: the “hERG current change (%, negative = inhibition) at 1uM” value is 3.68%. For `Nc1nc(NCc2ccco2)nc(Nc2cccc(F)c2)c1[N+](=O)[O-]` the value was 18.1%; for `CCCCNC(=O)C1C2C=CC3(CN(Cc4ccc(C)cc4)C(=O)C13)O2` (stereo not shown), 13.1%.

As for `NC(=O)[C@H]1CC2(CC(c3cccc(NC(=O)CC(c4ccccc4)c4ccccc4)c3)=NO2)CN1C(=O)CC(c1ccccc1)c1ccccc1` (stereo partly shown), the “hERG current change (%, negative = inhibition) at 1uM” value is 14.8%.

For the compound `O=c1[nH]c(=O)n(Cc2ccco2)c2c1C(C(F)(F)F)(C(F)(F)F)N=C(Cc1ccccc1)N2`, the “hERG current change (%, negative = inhibition) at 1uM” value came out at 6.17%. `COc1ccc(CNC(=O)CSc2n[nH]c(N)n2)cc1`: the “hERG current change (%, negative = inhibition) at 1uM” value is on record as 14.9%. With `CCCCN(CC)CCCNC(=O)c1cn(C)c2ccc(S(=O)(=O)N(C)C3CCCCC3)cc2c1=O`, the “hERG current change (%, negative = inhibition) at 1uM” value is on record as -66.6%.

Take `CCCCCC(=O)N1CCN(CCN=CC2=C(O)CC(c3ccc(OC)cc3)CC2=O)CC1` (stereo not shown): the “hERG current change (%, negative = inhibition) at 1uM” value is recorded as -54.5%. Regarding `COc1ccc(NC(=S)N(CCc2ccc(OC)c(OC)c2)Cc2ccccn2)cc1`, the “hERG current change (%, negative = inhibition) at 1uM” value was 0.952%. With `Cc1ccc(C)c(-n2ccnc2SCC(=O)O)c1`, the “hERG current change (%, negative = inhibition) at 1uM” value is reported as 14.4%. `Cc1nc2ccc3nc(NC(=O)c4ccc5c(c4)OCCO5)sc3c2s1`: the “hERG current change (%, negative = inhibition) at 1uM” value turned out to be 9.46%. Consider `CCOc1cc(/C=N/NC(=O)CNc2ccc(C)cc2)ccc1OC(=O)c1ccccc1`, for which the “hERG current change (%, negative = inhibition) at 1uM” value is -0.419%. Take `CCCCCCn1c(N2CCN(c3ccccc3)CC2)nc2c1c(=O)[nH]c(=O)n2C`: the “hERG current change (%, negative = inhibition) at 1uM” value was -20.5%. Take `Cc1ccc(Cn2ccnc2C(=O)Nc2ccccc2)cc1`: the “hERG current change (%, negative = inhibition) at 1uM” value was determined as 9.01%. Consider `CCCCNC(=O)/C=C/c1cccs1`, for which the “hERG current change (%, negative = inhibition) at 1uM” value came to 24.3%. For the compound `O=c1cc(-c2ccccc2)oc2ccc(O)cc12`, the “hERG current change (%, negative = inhibition) at 1uM” value is 4.17%.

As to `CCOC(=O)c1oc2ccccc2c1NC(=O)COc1cccc(OC)c1`, the “hERG current change (%, negative = inhibition) at 1uM” value is given as 14.2%. Take `Br.CCCCCCCCCn1c2c(c(=N)c3c1CCC3)CCC2`: the “hERG current change (%, negative = inhibition) at 1uM” value was -65.5%.

`COc1ccc(-c2nn(C)c(=O)c3ccccc23)cc1CNC(=O)CN1CCOCC1`: the “hERG current change (%, negative = inhibition) at 1uM” value was determined as 6.56%.

As for `Cc1cc(C)nc(NC(=S)Nc2cccc(F)c2)c1`, the “hERG current change (%, negative = inhibition) at 1uM” value is 6.3%. Consider `CCC(C)[C@H](NC(=O)C1CC(=O)N(c2ccc3c(c2)OCO3)C1)C(=O)NC1CCCCC1` (stereo partly shown), for which the “hERG current change (%, negative = inhibition) at 1uM” value was 29.5%. As for `COc1ccc(CN2CCC(C(=O)c3ccc(Cl)cc3)CC2)cc1`, the “hERG current change (%, negative = inhibition) at 1uM” value is listed as -80.9%.

In the case of `CCC(CC)c1nnc(NC(=O)c2ccc(N3CCCCC3)c([N+](=O)[O-])c2)s1`, the “hERG current change (%, negative = inhibition) at 1uM” value is -9.23%. For the compound `O=C(NCc1ccco1)c1cc2n(n1)C(C(F)(F)F)CC(c1ccc(F)cc1)N2` (stereo not shown), the “hERG current change (%, negative = inhibition) at 1uM” value is listed as -4.18%.

For the compound `CCN(C(=O)c1cccs1)c1nc(-c2ccc(OC)cc2)cs1`, the “hERG current change (%, negative = inhibition) at 1uM” value is given as 13.4%. Consider `CCOCCn1c(=O)c2c(nc3n2CC(C)CN3CCc2ccccc2)n(C)c1=O` (stereo not shown), for which the “hERG current change (%, negative = inhibition) at 1uM” value is -58.9%.

Take `COc1ccc(C(=O)NCc2ccc3c(c2)OCO3)c(OC)c1`: the “hERG current change (%, negative = inhibition) at 1uM” value came out at 13.6%. `CSc1cccc(CN2CCCC(CNC(=O)c3ccc(F)cc3)C2)c1` (stereo not shown): the “hERG current change (%, negative = inhibition) at 1uM” value worked out at -19.1%.

`Cc1cc(Br)ccc1OCCCCN1CCCCC1.O=C(O)C(=O)O`: the “hERG current change (%, negative = inhibition) at 1uM” value is reported as -66.6%.

On to `CSc1ccc(CN2CCC(Oc3ccc(C(=O)N4CCCC4)cc3)CC2)cc1`, for which the “hERG current change (%, negative = inhibition) at 1uM” value is -56.4%. On to `Cc1nc2nc(-c3ccc(Cl)cc3)nn2c(C)c1Cl`, for which the “hERG current change (%, negative = inhibition) at 1uM” value is on record as 13.4%.

Take `COc1ccccc1C1/C(=C(/O)c2ccccc2)C(=O)C(=O)N1CC(C)C` (stereo not shown): the “hERG current change (%, negative = inhibition) at 1uM” value is recorded as 10.7%. For `O=C1NN(c2ccc(Cl)c(Cl)c2)C(=O)/C1=C/c1ccc(-c2ccccc2C(=O)O)o1`, the “hERG current change (%, negative = inhibition) at 1uM” value is reported as 13%.

As to `COc1ccc(C(=O)NCCN2CCN(C(=O)c3ccc(OC)cc3)CC2)cc1`, the “hERG current change (%, negative = inhibition) at 1uM” value is on record as -22.1%. Take `Cc1cc(CNC(=O)CC2C(=O)NCCN2CC(C)(C)C)nn1C` (stereo not shown): the “hERG current change (%, negative = inhibition) at 1uM” value was 10.4%. Turning to `Cc1ccc(Cc2cc(C)n[nH]c2=O)cc1`, the “hERG current change (%, negative = inhibition) at 1uM” value was 27.1%.

Take `CCN(CC)S(=O)(=O)c1ccc(C(=O)NCc2ccc3[nH]c4c(c3c2)CCCC4)cc1`: the “hERG current change (%, negative = inhibition) at 1uM” value is given as 16.4%. With `COCC(=O)N1CCC(n2nccc2NC(=O)c2ccccc2OC)CC1`, the “hERG current change (%, negative = inhibition) at 1uM” value is 14.1%. For the compound `Cc1ccc(-n2nc(C(=O)O)cc2-c2ccc(Cl)cc2)cc1`, the “hERG current change (%, negative = inhibition) at 1uM” value is recorded as 8.61%.

On to `CN(C)CCNC(=O)/C(=C/c1ccc(-c2cccc(Cl)c2)o1)NC(=O)c1ccccc1`, for which the “hERG current change (%, negative = inhibition) at 1uM” value is listed as -31.4%.
